Results on 93 molecules are retold here after PubChem BioAssay AID1259309 (ICCB-Longwood Screening Facility, Harvard Medical School, 2017).

Where “and” joins values, the source holds several entries; their conditions need not be identical. Identical values can stand only once. Among all 330,000 compounds or so, about 1,800 (0.55%) were called active. This is one part of a sample in which actives are shown more often than they occur. Unmarked numbers belong to inactive results. Rule as the data show it: active = growth inhibition above about 68%; inactive = the rest.

The experiment is described as follows: growth inhibition of ugtP-null S. aureus, primary screen, RN4220 ugtP deletion, OD600 (AID 1259309).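 Also: plate controls were untreated wells for no effect and antibiotic for full effect.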 The following applies: 16 h, hits give high values.
For `O=C(NC(=S)Nc1ccccc1N1CCCCC1)c1ccc(F)cc1`, the growth inhibition was 59.3%. Regarding `Cc1cc(SCC(=O)NN=Cc2ccc(O)c(O)c2)nc2ccccc12`, the growth inhibition is -2.24%. For `CON=CCC(=O)c1cnc(-c2ccc(Cl)cc2)s1`, the growth inhibition is 87.5% (active).

Consider `NC(=O)CC1NC(=O)C(CCC(=O)O)NC(=O)c2cc([N+](=O)[O-])cc(I)c2NCCCC(C(N)=O)NC1=O` (stereo not drawn), for which the growth inhibition was 5.02%. In the case of `CCOC1OC(C(N)=O)=CC(c2csc3ccccc23)C1CCCO` (stereo not drawn), the growth inhibition was -0.922%.

For `N#CC(=NNc1ccc(Cl)cc1)C(=N)N1CCCCC1`, the growth inhibition is -11.7%. Regarding `S=C(NCCN1CCOCC1)NN=Cc1ccccc1`, the growth inhibition was -0.962%. For `COc1ccccc1NC(=O)CC(C)=NNC(=O)c1ccccn1` the value was 3.4%; for `CC1CN(C(C)CO)C(=O)Cc2cc(NC(=O)C3CC3)ccc2OC1CN(C)Cc1ccc(Oc2ccccc2)cc1` (stereo not drawn), 9.46%. For `NC(=O)C1CCN(C(=O)COc2cccc3cccnc23)CC1` the value was -13.3%; for `COc1cc(C=Nn2c(C)nc3ccccc3c2=O)ccc1O`, 2.48%. Next, `COc1cccc(C=NNC(=O)c2ccccc2NC(=O)c2ccco2)c1OC`: 17.5%. For the molecule `CC(=NNC(=O)c1c(C)nc2ccccn12)c1ccccc1F`, the growth inhibition was 6.04%. Next, `COc1ccc(C(=O)NN=Cc2ccc(OC)c(CN3CCCc4ccccc43)c2)cc1`: -10.3%. Regarding `CC(C)(C)c1cc(C(=O)NN=Cc2ccccn2)n[nH]1`, the growth inhibition was 4.75%.

With `CC(=NNc1ccc(C(F)(F)F)cn1)c1ccncc1`, the growth inhibition is 1.19%. As to `COc1ccc(N(CC(=O)NN=Cc2ccco2)S(=O)(=O)c2ccccc2)cc1Cl`, the growth inhibition is 2.1%. For `Cc1ccccc1NC(=S)NC(=O)Cc1ccc(Cl)cc1` the value was 67%. As for `COc1ccccc1CN(C)C(=O)c1cc2ccccc2o1`, the growth inhibition was 9.31%.

For `CCC(=NOC(=O)c1cccc(C)c1)C(=O)c1cccs1`, the growth inhibition is -0.652%. For `O=C(Nc1ncc([N+](=O)[O-])s1)C1COc2ccccc2O1` (stereo not drawn), the growth inhibition was 90.5% (active). For `COc1ccc(C=NNC(=O)CN2CCCC2)cc1` the value was 3.93%; for `CCn1c2c(c3ccc(OC)cc31)CCCC2=O`, 95.9% (active). Next, `CCOC(=O)c1ccc(NC(=O)c2nc[nH]c2C(=O)NC(Cc2ccccc2)C(=O)OC(C)(C)C)cc1` (stereo not drawn): -22.8%; `CC(=NNC(=O)c1ccncc1)c1ccc(NC(=O)c2ccc(Cl)cc2Cl)cc1`: -4.36%. For the molecule `N#C/C(=C/c1ccc(Cl)cc1)NC(=O)c1ccccc1`, the growth inhibition was -7.93%. `CCCC1CCCCC=CCCCC(=O)OCCN1C(=O)OC(C)(C)C` (stereo not drawn): the growth inhibition was -29.8% and -2.83%.

Turning to `O=C1C=C(c2cccc(CO)c2)CC(c2ccc(Cl)cc2)C1` (stereo not drawn), the growth inhibition is 7.76%.

In the case of `Cc1nn(-c2ccccc2)c(C)c1C=NNC(=O)c1cc(-c2ccc(Br)s2)[nH]n1`, the growth inhibition is -11.7%. For `CS(=O)(=O)c1ccc(CNC(=O)[C@]2(C(F)(F)F)CC(CCc3ccccc3)CCCO2)cc1` (stereo partly drawn), the growth inhibition was -0.803%. Next, `CCC(=O)N(C)CCc1cc2c(c(OC)c1C=NNC(=O)c1ccccc1O)OCO2`: 9.87%; `COC(=O)C1=C(c2ccc(S(C)(=O)=O)cc2)CC2CCC1N2C(=O)N1CCCC1` (stereo not drawn): 2.31%.

Take `C[C@]12CCC3c4ccc(OC(=O)c5ccccc5)cc4CCC3C1CCC2O` (stereo partly drawn): the growth inhibition was 19.4%. For the molecule `CC1CN(C(C)CO)C(=O)c2cc(NS(=O)(=O)c3ccccc3)ccc2OC1CN(C)C(=O)Nc1ccc2c(c1)OCO2` (stereo not drawn), the growth inhibition was 1.83%. Regarding `O=C(NC(=S)NC1CCCCC1)c1ccc(Cl)cc1`, the growth inhibition is 82.7%.

As to `O=C(NN=C/C=C/c1ccco1)c1cccnc1`, the growth inhibition was -1.13%. For `N#CC(=NNc1ccc(Cl)cc1)C(=O)c1ccccc1`, the growth inhibition was 99.4% (active). Next, `CCCc1noc2c1C(=NO)CCC2`: 0.229%; `CCCCCCCCCCCCn1ccc(=N)cc1`: 101% (active). Regarding `CCOc1ccc(-c2nnc3ccc(SC)nn23)cc1`, the growth inhibition is 0.868%. Next, `CCOC(=O)N=C(NC(=O)Nc1ccc(C(=O)OCC)cc1)OC`: 0.614%; `Cc1ccc(OC(=O)c2cc3ccccc3o2)cc1`: 98% (active). As to `Cc1cccc(NC(=O)c2ccc([N+](=O)[O-])o2)c1`, the growth inhibition is 21.9%. `CCn1c(SCCC(C)C)nnc1-c1c[nH]c2ccccc12`: the growth inhibition is -3.66%. For `COc1ccc(C2NC(=O)c3ccccc3N2)cc1` (stereo not drawn), the growth inhibition was 6.04%.

Regarding `Cc1ccc(-c2csc(N3CCCC3C(=O)NCCn3c(-c4ccncc4)nc4ccccc43)n2)cc1` (stereo not drawn), the growth inhibition was 12.4%.

Consider `Brc1ccccc1C1Nc2cccc3cccc(c23)N1`, for which the growth inhibition is -4.74%. `COc1ccc(C(CCN(Cc2ccc(OC)c(OC)c2)C(=O)CCl)c2ccccc2)cc1` (stereo not drawn): the growth inhibition was 98% (active). For `O=S(=O)(C=Cc1ccccc1)N1CCN(c2nc(-c3cccnc3)nc3ccccc23)CC1`, the growth inhibition was -1.02%. With `S=c1[nH]nc(-c2cccc(Cl)c2)n1N=Cc1ccc(-c2ccccc2Br)o1`, the growth inhibition was 27.2%.

With `COc1cccc(-c2nnc(NC(=O)c3ccc(S(=O)(=O)N(CC(C)C)CC(C)C)cc3)o2)c1`, the growth inhibition was 100% (active). For the molecule `COC(=O)CC1c2cc(C(F)(F)F)ccc2S(=O)(=O)N1Cc1ccccc1OC` (stereo not drawn), the growth inhibition is 4.2%. As to `COc1ccccc1NC(=S)N1CCN(c2ccc(F)cc2)CC1`, the growth inhibition is 6.45%. Next, `C(=Nn1c2ccccc2c2ccccc21)c1ccccc1`: 11.7%; `CC(C)=CCc1ccc(O)c(=O)cc1C(C)C`: -4.82%; `Clc1ccc(Nc2ccc3ccccc3n2)cc1`: -34.6%. With `O=C(Nc1ccccc1)c1nnsc1S(=O)(=O)c1ccc(Cl)cc1`, the growth inhibition is 100% (active).

Turning to `COc1ccc(C=NNC(=O)c2cc[n+]([O-])cc2)cc1`, the growth inhibition was 2.45%. Consider `CN(Cc1c(C(=O)NN=Cc2cccc(F)c2)nnn1-c1nonc1N)c1ccccc1`, for which the growth inhibition was 0.685%. As to `CON=Cc1cc(C(=O)c2ccc(Cl)cc2Cl)cn1C`, the growth inhibition was -4.32%.

Turning to `O=C(CON=Cc1c(Cl)cccc1Cl)NNC(=O)c1cccc(Cl)c1`, the growth inhibition is 2.89%.

As for `CC(C)(C)OC(=O)NC(Cc1ccccc1)C(=O)NC(CO)C(O)C1CC1C(=O)NC1CC1` (stereo not drawn), the growth inhibition is -0.531%. Next, `O=C(CN1CCCCC1)Nc1ccc(Br)cc1C(=O)c1ccccc1Cl`: 88.6% (active). Consider `O=C(NN=Cc1cccs1)c1cnccn1`, for which the growth inhibition is 1.82%. As to `NC(=O)N1CCCC1C(=O)Nc1ccc(Cl)c(Cl)c1` (stereo not drawn), the growth inhibition is 3.8%. For the molecule `CNC(=O)CCCCC(=O)NN=Cc1ccc(Cl)cc1Cl`, the growth inhibition was -1.21%. Next, `CCOc1ccc(C=NNc2cc(N3CCOCC3)nc(C)n2)c(O)c1`: 1.85%; `O=C(COc1ccccc1)NCC(=O)NN=C/C=C/c1ccccc1`: 2.76%; `Oc1ccccc1C1=NN(c2ccccc2)C(c2ccccc2)C1` (stereo not drawn): 99.6% (active). As for `CC(C)=CCCC1(C)C=Cc2c(ccc3c2[nH]c2cc(O)c(C)cc23)O1` (stereo not drawn), the growth inhibition is 95.6% (active). For `O=C(CCl)N(Cc1cccc([N+](=O)[O-])c1)c1cccc(Cl)c1`, the growth inhibition is 97.8% (active). Next, `CC(=O)c1ccc(NC(=S)NC(=O)CC(C)C)cc1`: 29.6%; `CSCc1cc(N(C)C)nc(SCc2ccc(Cl)cc2Cl)n1`: 63.4%. On to `COC(=O)c1ccc(-c2c(-c3ccccc3)ncc3cc(OC)c(OC)cc23)cc1`, for which the growth inhibition is 97.6% (active). For `CC(CC(=O)N1CCN(C=O)CC1)=NNC(=O)c1ccc(Cl)cc1` the value was 3.18%; for `NC1=NCC(Cc2ccc(O)cc2)N1CCc1cccc(F)c1` (stereo not drawn), 4.31% and -0.973%. On to `CC(=O)C(=NNc1ccccc1)Sc1nnc(-c2ccccc2)n1-c1ccccc1`, for which the growth inhibition is -0.945%. Next, `Cc1ccc(S(=O)(=O)N(Cc2cccc([N+](=O)[O-])c2)C(=O)N2CCN(C)CC2)cc1`: 2.43%; `FC(F)(F)c1cccc(NC(=S)Nc2cccc(Cl)c2)c1`: 93.1% (active); `C/C(C=NNC(=O)CSc1nc2ccccc2n1C)=C\c1ccco1`: 3.58%. Take `CC(=O)CC1c2cc(C(F)(F)F)ccc2S(=O)(=O)N1C1CCCC1` (stereo not drawn): the growth inhibition is -1.55%. With `COc1ccc(OC)c(C=NNC(=O)c2ccc(-c3ccccc3)cc2)c1`, the growth inhibition is 1.81%.

Take `CC1CN(C(=S)Nc2ccccc2F)CC(C)O1` (stereo not drawn): the growth inhibition is 2.47%. In the case of `CC1(C)SC2C(NC(=O)COc3ccccc3)C(=O)N2C1C(=O)O` (stereo not drawn), the growth inhibition was 101% (active).

`COc1ccc(CC(=O)NCC(=O)NN=Cc2ccc(C)o2)cc1`: the growth inhibition was 8.44%. Take `COc1ccc(-c2csc3ncnc(N4CCN(S(=O)(=O)c5cccc(F)c5)CC4)c23)cc1`: the growth inhibition is -16.7%. Take `O=C(OCc1ccc(-c2ccccc2)cc1)c1cccc(O)c1`: the growth inhibition is 100% (active). Take `c1ccc2c(C[n+]3csc4ccccc43)cccc2c1`: the growth inhibition is 95.1% (active).

Regarding `Cc1ccc(OC(=O)c2ccccc2C(=O)OCC(F)(F)C(F)F)cc1`, the growth inhibition was 14.2%. With `C=CCn1c(N=Cc2ccc(OC)cc2)nc2ccccc21`, the growth inhibition was 7.61%.

As to `O=C(CSc1nc2ccccc2n1Cc1ccc(Cl)cc1)NN=Cc1ccccc1C(=O)O`, the growth inhibition was 0.317%.

Consider `CC1(C)c2[nH]c3ccccc3c2CC2C(=O)N(Cc3ccccc3F)C(=O)N21` (stereo not drawn), for which the growth inhibition was 2.24% and -4.9%. On to `N#Cc1nc(-c2ccc(OCc3ccccc3)cc2)oc1NCCCN1CCOCC1`, for which the growth inhibition was 85.2% (active).
